“And” between values parts separate entries of the source, which are not always exact repeats. Identical values can stand only once. The source made the active and inactive calls. The calls were made as follows: active = hit-call score of the fitted dose curve at least 0.9, where 1 is the maximum; inactive = score below 0.9.
Read-out: not listed separately
Assay: BSK_BF4T_SRB: Viability Assessment in the BioMAP Diversity Plus: BF4T Assay (AID 2284274)
Conditions: primary human bronchial epithelial cells with fibroblasts
In short: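 Cytotoxicity measured as total protein: cells fixed with 10% TCA, stained with 0.1% SRB, read at 560 nm. Bronchial epithelial/dermal fibroblast co-culture, 24 h after dosing, with positive-direction fitting relative to DMSO.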
For C[Si](Cl)(Cl)CCC(F)(F)C(F)(F)C(F)(F)C(F)(F)C(F)(F)C(F)(F)F, the outcome was “inactive”.
With O=C(O)C(F)(F)C(F)(F)C(F)(F)OC(F)(F)F the outcome was “inactive”.
For NCC(F)(F)C(F)(F)C(F)(F)C(F)(F)C(F)(F)C(F)(F)C(F)(F)C(F)(F)F, the outcome was “inactive”.
In the case of CCOC(=O)CC(=O)C(F)(F)C(F)(F)F, the outcome was “inactive”.
In the case of O=S(=O)(OCC(F)(F)F)C(F)(F)C(F)(F)C(F)(F)C(F)(F)F, the outcome was “inactive”.

Read-out: urokinase Plasminogen Activator (uPA), PLAU (gene 5328)
Assay: BSK_BF4T_uPA: BioMAP Diversity Plus: BF4T Assay for urokinase Plasminogen Activator (uPA) Biomarker Activity (AID 2284275)
Conditions: primary human bronchial epithelial cells with fibroblasts
In short: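 uPA levels measured by ELISA at 24 hours in BF4T cultures (bronchial epithelial cells plus dermal fibroblasts) and compared with DMSO; cytotoxicity tracked in parallel cultures by sulforhodamine B staining.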
For O=C(O)C(F)(F)C(F)(F)C(F)(F)C(F)(F)C(F)(F)C(F)(F)C(F)F, the outcome was “inactive”.
For C=CC(=O)OCC(F)(F)C(F)(F)C(F)(F)COC(=O)C=C, the AC50 was 30 µM (active) and 25.7 µM (active).
In the case of COC(F)(C(F)F)C(F)(F)F (configuration not stated), the outcome was “inactive”.
With O=S(=O)(O)CCC(F)(F)C(F)(F)C(F)(F)C(F)(F)F the outcome was “inactive”.
In the case of NC(=O)C(F)(F)C(F)(F)C(F)(F)C(F)F, the outcome was “inactive”.
For OCCCC(F)(F)C(F)(F)C(F)(F)C(F)(F)C(F)(F)C(F)(F)C(F)(F)C(F)(F)F, the AC50 was 22.5 µM (active) and 19.4 µM (active).
With FC(F)(F)C(F)(F)C(F)(F)C(F)(F)C(F)(F)C(F)(F)CC[Si](Cl)(Cl)Cl the outcome was “inactive”.
For OCC(O)CC(F)(F)C(F)(F)C(F)(F)C(F)(F)F (configuration not stated), the outcome was “inactive”.
For OCC(F)(F)C(F)(F)C(F)(F)C(F)(F)C(F)(F)C(F)(F)C(F)(F)C(F)(F)CO, the outcome was “inactive”.
With C=CC(=O)OCCC(F)(F)C(F)(F)C(F)(F)C(F)(F)F the outcome was “inactive”.
With FC(F)(F)C(F)(F)C(F)(F)CC1CO1 (configuration not stated) the outcome was “inactive”.
For NC(=O)C(F)(F)C(F)(F)C(F)(F)C(F)(F)C(F)(F)C(F)(F)C(F)(F)F, the outcome was “inactive”.

— PubChem BioAssay (EPA / NIEHS)
